# Bioassay records from PubChem BioAssay.
# Compounds with a hit are over-represented: about 3.4% of the library has one in this group of screens.
# ADAM17 inh – inhibits human ADAM17 | 0.83% of 370,000 active | inhibition, % at 6.95 µM | AID 720648 | recombinant ADAM17, EDANS/DABCYL FRET peptide cleavage | P78536;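 active = inhibition above the mean of compounds lying between control limits plus 3 SD, set per campaign, cut at about 8.5% in these data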
# ADAM10 inh – ADAM10 inhibition, QFRET primary screen. O14672. recombinant ADAM10, EDANS/DABCYL FRET peptide cleavage, 3 h. inhibition, % at 7 µM. 0.62% of 370,000 active;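 active = inhibition above a per-campaign cutoff equal to the mean of compounds falling between control-based bounds plus 3 SD, cut at about 20% in these data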
# PLC-beta3 inh – inhibitors of human phospholipase C beta3. Purified PLC-beta3, fluorogenic substrate, fluorescence. inhibition, % at 12.2 µM. 0.18% of 370,000 active; in the data active = inhibition above about 11%
# KLK7 zymogen act – proKLK7 (human) activation, primary screen; P49862; purified proKLK7, EDANS-DABCYL substrate fluorescence; 100% is mature enzyme control, 0% vehicle; activation, % at 7 µM; 0.9% of 370,000 active; AID 652039;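 active = activation above the mean of all tested compounds plus 3 SD, computed per campaign excluding outliers beyond control limits, cut at about 13% in these data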
# HGIII-sPLA2 inh – Inhibits HGIII-sPLA2 liposome hydrolysis, primary screen; inhibition, % at 12.2 µM; 0.56% of 370,000 active; AID 743126; QFRET BODIPY PC-A2 liposome hydrolysis, fluorescence;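 active = inhibition above mean plus 3 SD of compounds lying within the high and low control bounds, cut at about 19% in these data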
# Target sequence (Q9NZ20 whole entry, looked up): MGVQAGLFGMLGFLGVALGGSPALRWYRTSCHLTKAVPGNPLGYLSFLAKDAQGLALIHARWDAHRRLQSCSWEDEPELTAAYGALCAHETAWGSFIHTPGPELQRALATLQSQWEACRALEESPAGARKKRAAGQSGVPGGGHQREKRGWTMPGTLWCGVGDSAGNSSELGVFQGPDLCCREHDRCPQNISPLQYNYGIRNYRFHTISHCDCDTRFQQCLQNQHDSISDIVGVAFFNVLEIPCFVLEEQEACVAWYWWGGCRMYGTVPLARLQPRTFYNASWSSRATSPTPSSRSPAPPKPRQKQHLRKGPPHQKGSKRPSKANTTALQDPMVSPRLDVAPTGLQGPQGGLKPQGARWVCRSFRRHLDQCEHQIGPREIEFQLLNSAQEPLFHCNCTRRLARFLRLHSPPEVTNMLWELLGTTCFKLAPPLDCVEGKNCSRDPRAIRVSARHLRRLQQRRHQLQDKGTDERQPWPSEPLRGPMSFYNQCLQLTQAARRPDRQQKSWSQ
# PLC-gamma1 inh – blocks human PLC-gamma1 enzyme activity; 0.84% of 370,000 active; purified PLC-gamma1, fluorogenic substrate, fluorescence; P19174; inhibition, % at 12.2 µM; in the data active = inhibition above about 9.5%
# ADAM10 confirm – human ADAM10 inhibition, confirmation; shares compounds with ADAM10 inh; ADAM10 QFRET peptide cleavage, EDANS fluorescence; inhibition, % at 6.95 µM; 1% of 2,100 active;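 active = inhibition above about 20% chosen separately for each screening run, limit read from the data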
# ADAM17 ctr – inhibits human ADAM17 in ADAM10 exosite counter-screen; shares compounds with ADAM10 inh; ADAM17 QFRET peptide cleavage, EDANS fluorescence; inhibition, % at 6.95 µM; 0.5% of 2,100 active;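 active = mean triplicate inhibition above the solvent-only control wells' mean plus 3 SD, cut at about 12% in these data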
# ADAM10 ctr – ADAM10 inhibition, counter-screen for ADAM17 exosite hits | shares compounds with ADAM17 inh | recombinant ADAM10, EDANS/DABCYL FRET peptide cleavage, 3 h | inhibition, % at 6.95 µM | 47% of 2,900 active;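 active = mean inhibition over the triplicate runs exceeds the activity threshold set in the earlier primary screen, cut at about 20% in these data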
# ADAM17 confirm – human ADAM17 inhibition, confirmation; shares compounds with ADAM17 inh; recombinant ADAM17, EDANS/DABCYL QFRET peptide cleavage; inhibition, % at 6.95 µM; 65% of 2,900 active; AID 743257;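 active = mean inhibition across replicates above the hit cutoff set in the primary screen, cut at about 8.5% in these data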
# A number is an active result; 0 = inactive; - = no result shown.
SMILES,ADAM17 inh,ADAM10 inh,PLC-beta3 inh,KLK7 zymogen act,HGIII-sPLA2 inh,PLC-gamma1 inh,ADAM10 confirm,ADAM17 ctr,others
CCc1ccc(-c2cn(C3CCCCC3)c(=S)[nH]2)cc1,9.6,29,0,0,23,0,0,0,ADAM10 ctr=0;ADAM17 confirm=0
O=C(CN1CCN(c2ccccc2O)CC1)Nc1cc(S(=O)(=O)N2CCCC2)ccc1Cl,8.9,29,0,0,0,0,0,0,ADAM10 ctr=0;ADAM17 confirm=11
C=CC(=O)Nc1cccc(Oc2cc(Cl)nc3[nH]ccc23)c1,10.9,20.8,0,0,0,0,0,0,ADAM10 ctr=0;ADAM17 confirm=10.1
COC(=O)[C@]12C[C@H](CC(=O)NCc3ccccc3)C(=O)N(Cc3ccco3)C1=C[C@H](C(C)(C)C)O[C@@H]2C,0,0,0,0,0,0,-,-,
Cc1ccc(NC(=O)c2cccs2)cc1S(=O)(=O)Nc1cccc(Cl)c1,19.6,36.8,0,0,0,0,0,0,ADAM10 ctr=0;ADAM17 confirm=0
CC(C)(C)OC(=O)NCCCC[C@H](NC(=O)c1nc[nH]c1C(=O)NCc1ccc(CNC(=O)OC(C)(C)C)cc1)C(=O)OC(C)(C)C,13.0,20.5,0,0,0,0,0,0,ADAM10 ctr=29.2;ADAM17 confirm=14.8
CC(CCc1ccc(O)cc1)NCCC(c1ccccc1)c1ccccc1 (stereo unspecified),0,0,0,0,0,0,-,-,
CC1C(=O)C(C)C(c2cc(Br)ccc2O)NC1c1cc(Br)ccc1O (stereo unspecified),15,34,0,0,0,0,0,0,ADAM10 ctr=0;ADAM17 confirm=0
OC(c1ccccc1)(c1ccccc1)C1CCN(CCCOc2ccc(-c3cccnc3)cc2)CC1,0,0,0,0,0,0,-,-,
O=C(Cc1cccs1)Nc1ccccc1F,0,0,0,0,0,0,-,-,
COc1ccc(NC2=C(Cl)C(=O)N(CCc3ccccc3)C2=O)cc1,0,0,0,0,0,0,-,-,
Cc1ccc(C(=O)Nc2cccc([N+](=O)[O-])c2)cc1S(=O)(=O)Nc1ccc(NC(=O)c2ccccc2)cc1,15.4,37.2,0,0,0,0,0,0,ADAM10 ctr=35.2;ADAM17 confirm=22.6
Cc1ccc(C(=O)NC2CCCCN(Cc3ccccc3C)C2=O)cc1 (stereo unspecified),0,0,0,0,0,0,-,-,
CC(C)=CCC/C(C)=C/CNC(=O)C[C@H]1C[C@H](C(=O)N(C(C)C)C(C)C)[C@@]2(C)c3[nH]c4cc(-c5ccco5)ccc4c3CCN2C1=O,0,0,0,0,0,0,-,-,
S=c1nc(-c2sccc2OCc2ccc(Cl)cc2Cl)[nH][nH]1,11.3,20.1,0,0,0,0,0,0,ADAM10 ctr=0;ADAM17 confirm=13.2
C#CCN(C[C@@H]1[C@@H](OC(=O)NCc2ccccc2F)[C@@H](OC(=O)NCc2ccccc2F)Cn2c(=O)ccc(=O)n21)S(=O)(=O)c1ccc(C)cc1,9.4,24.4,0,0,0,0,0,0,ADAM10 ctr=22.1;ADAM17 confirm=11.7
COc1ccc(N(CC(=O)NCCSC2CCCCC2)S(=O)(=O)c2ccccc2)c(OC)c1,9.4,20.7,0,0,0,0,0,0,ADAM10 ctr=0;ADAM17 confirm=0
COc1ccccc1N1CCN(C(=O)C(CC(C)C)NC(=O)C2CCCCC2)CC1 (stereo unspecified),0,0,0,0,0,0,-,-,
CC1(C)CC(=O)C=C(C(=O)N2CCCC(C(=O)c3cccc(Cl)c3)C2)O1 (stereo unspecified),0,0,0,0,0,0,-,-,
CCOc1ccccc1N1CC(C(=O)Nc2ccc(S(=O)(=O)N3CCCCC3)cc2)CC1=O (stereo unspecified),0,0,0,0,0,0,-,-,
Cc1ccc(NC(=O)c2ccc(F)cc2F)cc1NS(C)(=O)=O,0,0,0,0,0,0,-,-,
O=C1C=C(c2cccc(Cl)c2O)C[C@@H](c2ccc(Cl)cc2)C1,13.9,21.6,0,0,0,0,0,0,ADAM10 ctr=21.9;ADAM17 confirm=13.0
CC(C)(C)OC(=O)NCCCCCNC(=O)c1ncn(Cc2ccccc2)c1C(=O)NCCCCCNC(=O)OC(C)(C)C,13,20,0,0,0,0,0,0,ADAM10 ctr=31;ADAM17 confirm=16
